# Source: the supplement of paper PMC10646978
# ± gives the standard deviation.
# Legend:
# Conditions in all cases: modulator concentration 10 µM
# [1] = system: RAW-Dual (murine macrophage reporter line); assay: NF-kB reporter (SEAP) activity fold change vs agonist alone; higher = enhanced NF-kB activity
# Outline: (§1)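 Overnight stimulation with a PRR agonist followed pre-incubation for 1 hour at 37 °C with compound at 10 μM final. This was done in RAW-Dual murine macrophage reporter cells seeded at 50 000 per well in 384-well plates. NF-κB (SEAP, QUANTI-Blue absorbance at 620 nm) and IRF (Lucia luciferase, QUANTI-Luc luminescence) were read from the supernatant. Each reporter's fold change relative to the mean agonist-only control on the same plate was averaged over replicate plates.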
# [2] = system: RAW-Dual (murine macrophage reporter line); assay: IRF reporter (Lucia luciferase) activity fold change vs agonist alone; higher = enhanced IRF activity
# Outline: as §1
# [3] = system: RAW-Dual (murine macrophage reporter line); assay: viability score (confluency relative to resting cells, overnight) (fraction); higher = more viable, active = viable (0.7 or more)
# Outline: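 Overnight exposure to 10 μM final compound was carried out on RAW-Dual macrophages in 384-well plates. IncuCyte software generated two confluency masks over all wells imaged with IncuCyte. The viability score gives confluency in relation to resting cells. A compound met the cutoff if each mask exceeded 70% of resting cells.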
# [4] = agonist: CpG ODN 1826 0.5 ug/mL
SMILES,"NF-kB reporter [1, 4]",NF-kB reporter ([1]; agonist: LPS 0.1 ug/mL),NF-kB reporter ([1]; agonist: MPLA […]),IRF reporter ([2]; agonist: 3'3'-cGAMP 10 ug/mL),IRF reporter ([2]; agonist: LPS 0.1 ug/mL),IRF reporter ([2]; agonist: MPLA […]),viability score [3]
CC1=C(C(=O)OC(C)C)C(c2cccc([N+](=O)[O-])c2)C(C(=O)OC2CN(C(c3ccccc3)c3ccccc3)C2)=C(N)N1 (configuration not stated),1.58 ± 0.068,1.82 ± 0.15,2.56 ± 0.17,0.36 ± 0.021,1.66 ± 0.24,2.12 ± 0.44,0.902 (active)
c1ccc(-c2cc3c4cccn4ccn3c2)cc1,1.03 ± 0.1,0.87 ± 0.068,0.848 ± 0.085,0.31 ± 0.029,1.29 ± 0.21,1.32 ± 0.39,1.04 (active)
Cn1c(=O)[nH]c2nnc(-c3cccnc3)nc2c1=O,1.09 ± 0.2,0.961 ± 0.084,0.975 ± 0.081,0.927 ± 0.03,1.22 ± 0.12,1.31 ± 0.13,0.881 (active)
CSc1ccccc1NC(=O)C1CCCN(c2ccc(-n3cncn3)nn2)C1 (configuration not stated),0.991 ± 0.073,1.04 ± 0.099,1.18 ± 0.063,0.973 ± 0.077,1.23 ± 0.22,1.43 ± 0.37,0.995 (active)
COc1ccc(C(=O)Nc2cc(C)nc3c(C)cc(C)cc23)cc1OC,0.763 ± 0.18,0.948 ± 0.054,0.838 ± 0.055,0.501 ± 0.038,0.767 ± 0.15,0.746 ± 0.07,0.589 (inactive)
COc1cc(CNC2CCCc3ccccc32)cc(OC)c1OC (configuration not stated),0.878 ± 0.074,1.02 ± 0.095,0.982 ± 0.04,0.865 ± 0.056,1.05 ± 0.087,0.972 ± 0.15,0.992 (active)
CCCCNCCCCOc1ccc(C)cc1C(C)(C)C,0.441 ± 0.12,0.167 ± 0.036,1.38 ± 0.048,0.0798 ± 0.034,0.201 ± 0.056,2.6 ± 0.65,0.0697 (inactive)
Cc1cc(C)n2nc(C(=O)NN=Cc3ccc(N(C)C)cc3)nc2n1,1.1 ± 0.069,1.09 ± 0.067,0.934 ± 0.084,0.996 ± 0.033,1.37 ± 0.11,1.3 ± 0.25,1.01 (active)
CN1CCC[C@@H]1CCO[C@](C)(c1ccccc1)c1ccc(Cl)cc1.O=C(O)/C=C/C(=O)O,1.17 ± 0.29,1.01 ± 0.13,1.06 ± 0.1,0.526 ± 0.021,1.28 ± 0.17,1.63 ± 0.16,0.321 (inactive)
COc1cc2c(cc1OC)CN(CCc1ccc(NC(=O)c3cccc4c(=O)c5cccc(OC)c5[nH]c34)cc1)CC2,0.0904 ± 0.022,1.43 ± 0.075,1.2 ± 0.088,0.132 ± 0.0091,1.42 ± 0.26,1.6 ± 0.15,0.971 (active)
Cc1cc(-c2ccc(N=Cc3ccc(Cl)c([N+](=O)[O-])c3)c(C)c2)ccc1N=Cc1ccc(Cl)c([N+](=O)[O-])c1,1.01 ± 0.056,1.01 ± 0.073,1.02 ± 0.065,0.821 ± 0.031,1.38 ± 0.11,1.13 ± 0.19,1 (active)
O=C(NCCCc1cnc2ncnn2c1)c1cccc2ccccc12,0.88 ± 0.039,0.857 ± 0.071,1.06 ± 0.059,1.02 ± 0.057,1.23 ± 0.14,1.45 ± 0.39,0.98 (active)
O=C(O)c1cc(Nc2ccnc3cc(Cl)ccc23)ccc1O,1.04 ± 0.082,1.02 ± 0.088,0.932 ± 0.044,0.963 ± 0.05,1.02 ± 0.056,0.96 ± 0.18,1 (active)
Oc1ccc(/C=C/c2cc(O)cc(O)c2)cc1,1.06 ± 0.16,1.23 ± 0.28,1.11 ± 0.084,0.695 ± 0.041,0.845 ± 0.13,0.798 ± 0.12,0.982 (active)
CS(=O)(=O)O.Cc1c(O)cccc1C(=O)N[C@@H](CSc1ccccc1)[C@H](O)CN1C[C@H]2CCCC[C@H]2C[C@H]1C(=O)NC(C)(C)C,0.399 ± 0.017,0.968 ± 0.08,1.29 ± 0.07,1.09 ± 0.056,1.26 ± 0.29,1.32 ± 0.46,0.987 (active)
NC(=O)CC[C@@H](N)C(=O)O,1.16 ± 0.31,1.05 ± 0.059,0.953 ± 0.068,0.946 ± 0.046,1.37 ± 0.2,1.23 ± 0.17,1.01 (active)
C/C(=C(\CCOP(=O)(O)O)SC(=O)c1ccccc1)N(C=O)Cc1cnc(C)nc1N [Prestw-654],1.03 ± 0.19,1.25 ± 0.15,1.1 ± 0.13,0.943 ± 0.031,1.04 ± 0.15,1.28 ± 0.14,0.974 (active)
C[C@@H](O)[C@H]1C(=O)N2C(C(=O)O)=C(SCCNC=N)C[C@H]12.O,0.988 ± 0.074,1.01 ± 0.049,0.981 ± 0.034,0.897 ± 0.086,1.04 ± 0.089,1.25 ± 0.14,0.999 (active)
Br.Cc1ccc(-c2csc(N3N=C(c4ccc(F)cc4)CC3c3ccc(C(C)C)cc3)n2)cc1C (configuration not stated),0.948 ± 0.083,1.01 ± 0.072,0.903 ± 0.088,0.824 ± 0.027,1.35 ± 0.14,1.13 ± 0.099,1 (active)
Nc1ncnc2c1nc(S)n2C1OC(CO)C(O)C1O (configuration not stated),0.775 ± 0.061,0.9 ± 0.082,0.951 ± 0.11,0.957 ± 0.051,1.15 ± 0.067,1.27 ± 0.14,1.02 (active)
O=C(NC(=S)NNc1ccccc1)c1cc2ccccc2oc1=O,1.08 ± 0.23,1.16 ± 0.15,1.03 ± 0.11,0.861 ± 0.022,1.23 ± 0.16,1.12 ± 0.2,0.999 (active)
CN1CCN(CCC=C2c3ccccc3Sc3ccc(S(=O)(=O)N(C)C)cc32)CC1,0.935 ± 0.071,1.04 ± 0.12,1.01 ± 0.051,0.856 ± 0.057,0.978 ± 0.078,0.872 ± 0.076,0.991 (active)
Clc1ccccc1C1Nc2cccc3cccc(c23)N1,1.04 ± 0.092,0.898 ± 0.091,0.867 ± 0.084,0.684 ± 0.06,0.967 ± 0.14,0.792 ± 0.14,0.97 (active)
O=C(O)CC(c1ccccc1)N1C(=O)c2ccccc2C1=O (configuration not stated),0.999 ± 0.17,1.04 ± 0.13,0.963 ± 0.11,0.976 ± 0.044,1.24 ± 0.22,1.3 ± 0.21,1 (active)
Cc1cc(NC(=O)c2ccoc2COc2ccccc2)no1,1.17 ± 0.063,1.08 ± 0.093,1.32 ± 0.071,1.21 ± 0.061,1.21 ± 0.23,1.46 ± 0.38,0.962 (active)
N=C(N)Nc1nc(CSCCC(=N)NS(N)(=O)=O)cs1,1.09 ± 0.1,0.992 ± 0.059,1.06 ± 0.039,0.967 ± 0.064,0.898 ± 0.036,1.02 ± 0.088,0.995 (active)
